Compound activity deposited in PubChem BioAssay by National Center for Advancing Translational Sciences (NCATS).
Hits are enriched below; roughly 9.3% of the tested compounds scored in any of these assays.
Rab9 promoter act: activates the Rab9 promoter; Potency, µM (highest dose often 9.22 µM), for inactives: top-dose activation, negative = inhibition, hits mostly activators; Huh7 Rab9 promoter-luciferase reporter, luminescence, 24 h; 2.8% of 320,000 active; note: % of control where 0% means no effect; nearly all actives have a fitted effect of over 60% in size
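Cell-based reporter: Huh7 stable for Rab9 promoter-driven luciferase, plated in reduced-serum medium with 10% FBS at 1500 cells/well, compound-treated 24 h at 37 °C, luminescence read after 10 min reagent.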
NPC1 promoter act: NPC1 promoter activation | Huh7 NPC1 promoter luciferase reporter, 24 h | Potency, µM (doses to about 9.22 µM), for the others: top-dose activation, most hits filed as activators | 2.4% of 320,000 active | AID 485313; note: % of control where 0% means no effect; nearly all actives have a fitted effect of over 60% in size
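Quantitative HTS used a cell-based reporter: Huh7 cells stably bearing the NPC1 promoter upstream of luciferase were treated with compounds for 24 h, and promoter activation was read as luminescence.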
SMN2 splice enh: SMN2 splice variant enhancement | HEK293 SMN2-luciferase splicing reporter, luminescence, 30-36 h | Potency, µM (doses to about 46.1 µM), inactives show at the top dose activity change, positive = activation, usual class: activators | 2.8% of 210,000 active; note: % of control where 0% means no effect; nearly all actives have a fitted effect of over 55% in size
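HEK293 cells carry an SMN2 […]–luciferase reporter in which exon 7 inclusion puts luciferase in frame. Cells were plated 10-12 h before compound addition, then incubated 30-36 h at 37C. ONE-Glo luminescence was read; sodium butyrate at 4.5 mM final served as control.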
FLuc modulator: inhibits or activates purified firefly luciferase, miR-21 counter-screen | P08659 | purified FLuc, Km substrates, luminescence inhibition | Potency, µM (top dose mostly 57.5 µM), for the others: at the highest dose activity change, negative = inhibition, hits mostly inhibitors | 6.9% of 360,000 active | AID 588342;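 note: plate controls were vehicle for no effect and reference inhibitor for full effect; nearly all actives have a fitted effect of over 55% in size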
Target sequence (P08659 whole entry, looked up): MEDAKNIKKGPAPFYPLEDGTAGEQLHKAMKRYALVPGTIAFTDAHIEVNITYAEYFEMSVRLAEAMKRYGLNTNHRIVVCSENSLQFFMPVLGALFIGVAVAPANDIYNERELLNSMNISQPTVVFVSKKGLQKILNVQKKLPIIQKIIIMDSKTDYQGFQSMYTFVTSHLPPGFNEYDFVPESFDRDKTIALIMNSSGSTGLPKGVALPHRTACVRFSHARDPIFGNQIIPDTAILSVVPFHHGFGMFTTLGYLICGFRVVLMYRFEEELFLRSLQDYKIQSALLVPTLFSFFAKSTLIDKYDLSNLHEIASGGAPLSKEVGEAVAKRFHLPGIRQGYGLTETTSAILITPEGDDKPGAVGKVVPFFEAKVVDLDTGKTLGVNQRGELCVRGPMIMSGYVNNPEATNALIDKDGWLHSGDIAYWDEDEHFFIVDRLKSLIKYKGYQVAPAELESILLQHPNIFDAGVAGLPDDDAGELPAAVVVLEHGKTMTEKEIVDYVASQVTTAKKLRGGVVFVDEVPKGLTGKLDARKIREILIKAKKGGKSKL
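Purified P. pyralis luciferase (10nM final) with 10uM D-luciferin and 10uM ATP (Km levels) in 50mM Tris acetate pH 7.5, 10mM Mg acetate, 0.01% Tween-20, 0.05% BSA; qHTS 6-point titration, ~60 µM downward; luminescence read.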
ELG1 DNA repair: inhibitors of ELG1-dependent DNA repair in HEK293T cells; HEK293T ELG1-luciferase reporter, luminescence, 16 h; DNA damage induced by 5-fluorouridine; Potency, µM (highest dose often 46.1 µM), without a hit: top-dose activity change, negative = inhibition, hits mostly inhibitors; 2.3% of 330,000 active; AID 504467; note: % is set by controls: 0 for no effect and ±100 for the full control effect; nearly all actives have a fitted effect of over 55% in size
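Quantitative HTS, concentration-response format. 2,000 cells/well co-treated with 5-fluorouridine and compound, 16 hr in 5% CO2 at 37 °C; ONE-Glo luminescence read after 30 min.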
ELG1 genotoxic: induces genotoxicity in HEK293T cells with luciferase-tagged ELG1. HEK293T ELG1-luciferase reporter, luminescence, 16 h. Potency, µM (doses to about 46 µM), without a hit: at the highest dose activity change, positive = activation, actives largely listed as activators. 1.3% of 330,000 active. AID 504466; note: % of control where 0% means no effect; nearly all actives have a fitted effect of over 60% in size
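Screening used a luciferase reporter fused to human ELG1 in HEK293T cells. Luminescence was read on a CCD plate imager after 16 hr exposure and 30 min ONE-Glo incubation.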
Starred values were filed as active, the others as inactive; ? = inconclusive; . = not tested or not shown; [ ] = remark or other dose. Calls come from the whole dose curve; as a rule, active = well fitted curve in the direction sought with a large enough effect; inconclusive = small, poorly fitted or top-dose-only effect, or another doubt; inactive = no such curve, though single readings can be large; an effect the other way counts as inactive or inconclusive. Potency is the fitted concentration of half-maximal effect.

SMILES	Rab9 promoter act	NPC1 promoter act	SMN2 splice enh	FLuc modulator	ELG1 DNA repair	ELG1 genotoxic
Cc1cccc(OCCCC(=O)Nc2nccs2)c1C	-10.4%	-1.0%	.	-0.7%	-15.2%	-1.5%
Cc1ccc(F)cc1NC(=O)Cn1c(C)cc(C)c(C#N)c1=O	.	.	.	-0.3%	.	.
Cc1c(NC(=O)c2ccc(S(=O)(=O)N3CCOCC3)cc2)c(=O)n(-c2ccccc2)n1C	-5.7%	-0.1%	.	-0.2%	9.0%	-0.5%
CCOC(=O)N1CCN(C(=O)c2ccc(Cn3c(=S)[nH]c4ccc(Br)cc4c3=O)cc2)CC1	-33.3%	-35.2%	.	0.7%	7.3µM*	-12.7%
Cc1ccccc1-c1cnn(-c2cccc([N+](=O)[O-])c2)c1N	24.6%	3.3%	12.4%	-19.9%	?	-0.9%
C/C(=N/OC(=O)c1ccccc1)c1oc(C)nc1C	1.4%	1.4%	.	12µM*	?	2.3%
CNC(=O)c1sc(-c2ccccc2)nc1C	13.3%	26.4%	-0.5%	?	?	?
COc1ccc(N2CCN(C(=O)CCCCCn3c(=S)[nH]c4cc5c(cc4c3=O)OCO5)CC2)cc1	-10.7%	20.6%	.	0.3%	12.7%	0.2%
NC(=S)N/N=C/c1c[nH]c2ccc(OCc3ccccc3)cc12	0.4%	-2.1%	.	21.3µM*	?	-6.6%
CCOC(=O)c1c(C)[nH]c(C(=O)NNC(=O)c2ccc(Br)cc2)c1C	29.9%	15.9%	.	?	?	7.2%
CCN(C(=O)CSc1nnc(-c2ccc(Cl)cc2)o1)c1ccccc1	.	.	.	1.0%	.	.
COc1ccc(/C=N\NS(=O)(=O)c2ccc(C)cc2)cc1COc1ccccc1[N+](=O)[O-]	1.5%	-6.6%	-54.4%	2.4%	16.4µM*	-4.9%
O=C(c1cccs1)N1CCC(c2ccccc2)C1 (stereo unspecified)	2.82µM*	3.16µM*	15.8µM*	21.3µM*	?	18.4µM*
Cc1c(C(=O)NCCC2=CCCCC2)oc2ccc(S(=O)(=O)N3CCOCC3)cc12	0.2%	0.9%	-40.4%	?	16.4µM*	-13.4%
COc1ccc(-c2csc(/C(C#N)=C\c3ccc(O)c([N+](=O)[O-])c3)n2)cc1OC	-1.1%	7.3%	.	15.1µM*	14.6µM*	-6.3%
Cc1ccc(S(=O)(=O)NC(=O)Nc2ccc(Cl)cn2)cc1	4.9%	0.6%	?	-1.3%	9.0%	0.0%
Cc1cc(C(=O)NNC(=S)NCC(C)C)no1	1.0%	0.7%	-11.2%	0.3%	-0.8%	-4.1%
O=C(CCNS(=O)(=O)c1ccc(OC(F)(F)F)cc1)N1CCCC1	-4.4%	-5.8%	.	-0.2%	-0.4%	-1.1%
O=[N+]([O-])c1ccc(N2CCCC2)nc1N1CCCC1	15.3%	-4.2%	.	-2.8%	-1.5%	-3.0%
O=C(COc1ccc(Cl)cc1)OCC(=O)N1CCCc2ccccc21	2.0%	1.4%	1.0%	1.3%	13.7%	0.2%
Cc1ccc(C)n1-c1ccc(NC(=O)c2ccccc2)cc1	?	28.1%	11.2µM*	8.49µM*	?	?
O=C(c1cn(-c2ccccc2)nc1-c1ccccc1)N1CCN(c2ccccn2)CC1	-4.7%	-1.4%	6.6%	10.7µM*	?	-9.2%
NC(=O)N1CCC2(CC1)NC(=O)N(c1ccccc1)N2	0.0%	-5.9%	-14.1%	-2.8%	-17.4%	15.9%
CCc1ccc(C(=O)c2cncc(Br)c2)cc1	.	.	?	16.9µM*	.	.
Nc1c(C(=O)Nc2ccc(Cl)cc2)oc2ccccc12	2.51µM*	1.41µM*	23.7%	2.69µM*	?	2.31µM*
SMILES	Rab9 promoter act	NPC1 promoter act	SMN2 splice enh	FLuc modulator	ELG1 DNA repair	ELG1 genotoxic
CS(=O)(=O)N1CCN(c2ccccc2NC(=O)c2ccc3ccccc3c2)CC1	1.2%	1.3%	-1.9%	-14.6%	11.6µM*	-5.0%
CCOc1ccc2nc(N3CCC(C(=O)N4CCN(C5CCCCC5)CC4)CC3)sc2c1	1.8%	11.5%	-16.2%	-18.8%	?	4.2%
Cc1cc(C(=O)NCCC2=CCCCC2)no1	14.7%	23.8%	8.3%	-6.4%	?	-1.8%
O=[N+]([O-])c1cccc(-c2nnc(-c3ccccc3)o2)c1	2.24µM*	2.82µM*	20µM*	15.1µM*	?	?
CCCn1c(CN(C)Cc2ccccc2)nc2c1c(=O)n(C)c(=O)n2C	-13.8%	-9.3%	-87.2%	-1.9%	11.6µM*	-7.8%
CSCc1ccc(C(=O)Nc2ccc(C(N)=O)cc2)cc1	2.82µM*	2µM*	11.2µM*	5.36µM*	?	14.6µM*
COc1ccc(OC)c(NC(=O)c2ccc3c(c2)OCO3)c1	12.9%	15.2%	.	21.3µM*	?	7.9%
CCc1cc2c(=O)n(CC(C)C)cnc2s1	?	?	14.1µM*	?	?	-0.8%
N/C(=N\OC(=O)CCC1CCCC1)c1ccc(Br)cc1	10.2%	9.6%	.	?	-1.9%	16.8%
CC(C)(C)c1csc(NC(=O)c2ccccc2O)n1	?	?	.	0.536µM*	?	-3.4%
OC[C@H]1O[C@@H](Oc2cc(O)cc(/C=C/c3ccc(O)cc3)c2)[C@H](O)[C@@H](O)[C@@H]1O	2.5%	4.0%	.	19µM*	.	.
O=C(NCCNC(=O)c1ccc(Br)o1)c1ccc(Br)o1	8.5%	0.8%	.	3.3%	?	-1.2%
COc1ccc(Cn2c(C3CC3)nc3ccc(NC(C)=O)cc3c2=O)cc1	1.58µM*	2.24µM*	11.2µM*	10.7µM*	?	?
CC(=O)Nc1ccc(OCc2nnc(-c3ccccc3)o2)cc1	14.2%	3.5%	.	-14.2%	5.0%	11.4%
N#Cc1ccccc1Sc1ccccc1N	1.2%	-2.3%	1.9%	-17.3%	15.8%	1.3%
COc1cc(C=O)cc(Cl)c1OC(=O)N1CCOCC1	-9.0%	14.5%	.	0.8%	3.2%	0.4%
c1ccc2c(c1)OCC(CNc1ncnc3sccc13)O2 (stereo unspecified)	-24.3%	-31.3%	-63.5%	?	?	7.6%
COc1ccc(CN(C(=O)c2ccc(C)cc2)c2cccc(N)c2)cc1	0.6%	-4.1%	.	-7.2%	-3.9%	-3.2%
Cc1cc(C)c(OCC(=O)Nc2ccccc2N2CCCCC2)c(C)c1	2.0%	-3.0%	.	4.4%	0.9%	-0.7%
CCOC(=O)CSc1nnc2c(n1)C1(C)CCC2C1(C)C (stereo unspecified)	-3.1%	-1.4%	9.8%	1.7%	21.7%	-0.1%
CCCCCCCCCCOC(=O)Cn1c(COc2ccccc2C)[n+](C)c2ccccc21	-5.6%	-5.9%	.	0.6%	?	-10.2%
Cc1ccc(-c2cn3c(n2)CCCC3)cc1	-6.1%	-11.0%	-24.9%	-5.8%	-14.1%	0.3%
